# Test results from the supplement of paper PMC10849652.
# Targets with a hit are over-represented here; the source holds about 8,800 in all. About 0.5% of all pairs of compound and target were hits. Unmarked numbers belong to inactive results.
# Assays:
# Assay in all cases: log2 fold change, soluble protein after heating vs DMSO (PISA); higher = thermal stabilisation; K562 lysate, 10 uM; active = over 0.2 and 3.5 SD of the protein, either way, in both replicates (recomputed)
# nilotinib = compound: Cc1cn(-c2cc(NC(=O)c3ccc(C)c(Nc4nccc(-c5cccnc5)n4)c3)cc(C(F)(F)F)c2)cn1 [nilotinib]
# Method in brief: (§1)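 Thermal stability, expressed as log-two fold change relative to solvent controls, is given from duplicates. Crude K562 extract in PBS pH 7.4 with 1 mM MgCl2, at 1 mg/mL protein, was treated with 10 μM compound for 30 min and heated in aliquots for 3 min across 48°C-58°C. After pooling, adjustment to 0.5% NP-40 at 4°C and centrifugation at 21,000xg for 90 min, supernatant protein was measured by TMTpro 16plex LC-MS/MS with channel sums equalised.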
# [1] = compound: Cc1nc(Nc2n[nH]c3c2CN(C(=O)N[C@H](CN(C)C)c2ccccc2)C3(C)C)c2sccc2n1
# Method in brief: as §1
# dasatinib = compound: Cc1nc(Nc2ncc(C(=O)Nc3c(C)cccc3Cl)s2)cc(N2CCN(CCO)CC2)n1 [dasatinib]
# Method in brief: as §1
# [2] = compound: Cc1ncc(-c2ccnc(Nc3ccc(S(C)(=O)=O)cc3)n2)n1C(C)C
# Method in brief: as §1
# [3] = compound: Cn1cc(-c2ccc3c(c2)CCN3C(=O)Cc2cccc(C(F)(F)F)c2)c2c(N)ncnc21
# Method in brief: as §1
# quisinostat = compound: Cn1cc(CNCC2CCN(c3ncc(C(=O)NO)cn3)CC2)c2ccccc21 [quisinostat]
# Method in brief: as §1
# tipifarnib = compound: Cn1cncc1[C@@](N)(c1ccc(Cl)cc1)c1ccc2c(c1)c(-c1cccc(Cl)c1)cc(=O)n2C [tipifarnib]
# Method in brief: as §1
# [4] = compound: NC(=O)Nc1cc(-c2cccc(F)c2)sc1C(=O)N[C@H]1CCCNC1
# Method in brief: as §1
# [5] = compound: NC(=O)c1cnc(N[C@@H]2CCCC[C@@H]2N)nc1Nc1cccc(-n2nccn2)c1
# Method in brief: as §1
# [6] = compound: NC1(c2ccc(-c3nc4ccn5c(=O)[nH]nc5c4cc3-c3ccccc3)cc2)CCC1
# Method in brief: as §1
# [7] = compound: NCC(=O)Nc1ccc(-n2nc(C(F)(F)F)cc2-c2ccc3c(ccc4ccccc43)c2)cc1
# Method in brief: as §1
# vorinostat = compound: O=C(CCCCCCC(=O)Nc1ccccc1)NO [vorinostat]
# Method in brief: as §1
# silmitasertib = compound: O=C(O)c1ccc2c(c1)nc(Nc1cccc(Cl)c1)c1ccncc12 [silmitasertib]
# Method in brief: as §1
# [8] = compound: O=C1NC(=O)C(c2cnc3ccccn23)=C1c1cn2c3c(cc(F)cc13)CN(C(=O)N1CCCCC1)CC2
# Method in brief: as §1
# entospletinib = compound: c1cn2cc(-c3ccc4cn[nH]c4c3)nc(Nc3ccc(N4CCOCC4)cc3)c2n1 [entospletinib]
# Method in brief: as §1
# Sequence of UniProt Q8WVK7 (Q8WVK7 whole entry, looked up): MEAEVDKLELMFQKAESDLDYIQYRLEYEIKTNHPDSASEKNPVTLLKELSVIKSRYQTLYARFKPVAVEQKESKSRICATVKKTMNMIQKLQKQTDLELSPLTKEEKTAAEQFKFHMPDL
# Sequence of UniProt Q92540 (Q92540 whole entry, looked up): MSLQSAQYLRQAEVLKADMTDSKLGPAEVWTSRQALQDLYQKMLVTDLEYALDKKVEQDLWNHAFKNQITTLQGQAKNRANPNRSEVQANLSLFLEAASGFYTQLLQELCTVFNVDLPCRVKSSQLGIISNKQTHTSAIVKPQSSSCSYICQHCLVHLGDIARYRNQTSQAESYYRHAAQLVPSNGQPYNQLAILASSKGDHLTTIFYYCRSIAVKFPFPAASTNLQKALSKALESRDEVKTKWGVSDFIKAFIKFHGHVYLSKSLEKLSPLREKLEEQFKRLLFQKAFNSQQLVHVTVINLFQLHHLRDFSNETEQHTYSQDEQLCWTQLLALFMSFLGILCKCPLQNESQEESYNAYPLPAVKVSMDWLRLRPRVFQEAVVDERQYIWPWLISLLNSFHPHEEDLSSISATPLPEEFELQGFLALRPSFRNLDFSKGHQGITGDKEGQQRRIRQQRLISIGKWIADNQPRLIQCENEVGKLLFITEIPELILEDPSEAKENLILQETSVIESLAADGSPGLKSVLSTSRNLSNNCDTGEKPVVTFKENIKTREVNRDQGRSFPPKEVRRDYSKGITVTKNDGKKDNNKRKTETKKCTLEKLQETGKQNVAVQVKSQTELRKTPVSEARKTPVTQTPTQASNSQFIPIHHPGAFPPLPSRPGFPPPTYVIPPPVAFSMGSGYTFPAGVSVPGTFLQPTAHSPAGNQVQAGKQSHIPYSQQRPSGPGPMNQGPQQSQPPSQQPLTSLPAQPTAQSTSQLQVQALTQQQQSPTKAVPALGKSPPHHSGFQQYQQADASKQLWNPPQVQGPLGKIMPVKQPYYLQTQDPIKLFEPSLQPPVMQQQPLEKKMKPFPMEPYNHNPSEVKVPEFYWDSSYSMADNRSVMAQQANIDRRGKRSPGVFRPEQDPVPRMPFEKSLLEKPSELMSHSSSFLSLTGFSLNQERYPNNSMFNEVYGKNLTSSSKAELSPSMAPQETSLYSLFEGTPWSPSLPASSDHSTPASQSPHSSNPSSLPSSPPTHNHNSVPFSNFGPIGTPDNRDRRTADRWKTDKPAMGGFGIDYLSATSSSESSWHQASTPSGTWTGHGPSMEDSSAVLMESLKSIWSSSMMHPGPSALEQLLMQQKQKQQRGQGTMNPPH
# Sequence of UniProt Q6NXT6 (Q6NXT6 whole entry, looked up): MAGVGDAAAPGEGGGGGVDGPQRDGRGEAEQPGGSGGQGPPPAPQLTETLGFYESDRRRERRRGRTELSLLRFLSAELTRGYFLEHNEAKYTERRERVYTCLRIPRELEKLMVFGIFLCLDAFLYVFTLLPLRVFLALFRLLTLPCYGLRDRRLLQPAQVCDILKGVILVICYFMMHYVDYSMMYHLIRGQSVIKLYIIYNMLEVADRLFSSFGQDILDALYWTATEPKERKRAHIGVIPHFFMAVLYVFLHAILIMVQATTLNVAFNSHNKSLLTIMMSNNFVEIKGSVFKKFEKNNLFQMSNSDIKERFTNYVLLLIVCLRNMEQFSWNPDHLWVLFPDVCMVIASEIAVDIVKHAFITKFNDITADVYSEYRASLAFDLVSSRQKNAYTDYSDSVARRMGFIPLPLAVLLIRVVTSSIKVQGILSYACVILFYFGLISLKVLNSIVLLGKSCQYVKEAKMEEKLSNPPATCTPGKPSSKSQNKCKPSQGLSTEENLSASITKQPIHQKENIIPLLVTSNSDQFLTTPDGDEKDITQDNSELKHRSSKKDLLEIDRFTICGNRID
# Sequence of UniProt Q15208 (Q15208 whole entry, looked up): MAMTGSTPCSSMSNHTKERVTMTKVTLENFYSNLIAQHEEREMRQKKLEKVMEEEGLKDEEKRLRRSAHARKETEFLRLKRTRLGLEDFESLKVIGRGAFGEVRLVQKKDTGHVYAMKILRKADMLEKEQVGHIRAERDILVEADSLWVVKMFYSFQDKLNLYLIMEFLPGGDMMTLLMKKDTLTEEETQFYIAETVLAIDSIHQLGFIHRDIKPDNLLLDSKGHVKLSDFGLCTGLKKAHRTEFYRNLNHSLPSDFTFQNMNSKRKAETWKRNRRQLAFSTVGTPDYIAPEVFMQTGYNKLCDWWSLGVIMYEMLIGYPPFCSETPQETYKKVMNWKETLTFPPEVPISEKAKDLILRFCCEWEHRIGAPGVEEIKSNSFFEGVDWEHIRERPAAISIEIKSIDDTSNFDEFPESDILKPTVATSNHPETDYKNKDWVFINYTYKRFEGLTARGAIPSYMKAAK
# Sequence of UniProt Q99963 (Q99963 whole entry, looked up): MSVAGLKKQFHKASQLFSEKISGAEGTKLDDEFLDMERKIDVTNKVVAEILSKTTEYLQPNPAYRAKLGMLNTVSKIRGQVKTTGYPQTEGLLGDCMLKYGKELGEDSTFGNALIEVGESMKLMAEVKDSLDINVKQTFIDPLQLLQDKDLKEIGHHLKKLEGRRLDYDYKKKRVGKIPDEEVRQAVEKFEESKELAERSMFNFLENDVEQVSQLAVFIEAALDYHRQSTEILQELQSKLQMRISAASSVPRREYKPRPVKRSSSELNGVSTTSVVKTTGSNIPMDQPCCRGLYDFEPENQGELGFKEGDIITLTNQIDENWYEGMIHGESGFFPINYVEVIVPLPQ
# Sequence of UniProt Q14849 (Q14849 whole entry, looked up): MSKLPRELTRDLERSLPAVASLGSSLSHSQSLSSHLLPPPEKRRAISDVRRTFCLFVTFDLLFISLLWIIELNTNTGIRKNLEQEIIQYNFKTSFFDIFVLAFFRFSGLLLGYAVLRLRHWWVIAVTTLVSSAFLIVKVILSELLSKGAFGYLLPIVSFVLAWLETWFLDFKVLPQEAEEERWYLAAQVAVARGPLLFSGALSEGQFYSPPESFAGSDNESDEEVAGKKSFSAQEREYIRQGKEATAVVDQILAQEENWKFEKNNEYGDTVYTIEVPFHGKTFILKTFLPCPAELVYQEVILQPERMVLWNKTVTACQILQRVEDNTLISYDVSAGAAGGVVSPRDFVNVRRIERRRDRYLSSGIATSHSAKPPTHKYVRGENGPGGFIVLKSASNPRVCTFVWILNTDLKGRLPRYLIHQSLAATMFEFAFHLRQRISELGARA
# Sequence of UniProt Q9BXP5 (Q9BXP5 whole entry, looked up): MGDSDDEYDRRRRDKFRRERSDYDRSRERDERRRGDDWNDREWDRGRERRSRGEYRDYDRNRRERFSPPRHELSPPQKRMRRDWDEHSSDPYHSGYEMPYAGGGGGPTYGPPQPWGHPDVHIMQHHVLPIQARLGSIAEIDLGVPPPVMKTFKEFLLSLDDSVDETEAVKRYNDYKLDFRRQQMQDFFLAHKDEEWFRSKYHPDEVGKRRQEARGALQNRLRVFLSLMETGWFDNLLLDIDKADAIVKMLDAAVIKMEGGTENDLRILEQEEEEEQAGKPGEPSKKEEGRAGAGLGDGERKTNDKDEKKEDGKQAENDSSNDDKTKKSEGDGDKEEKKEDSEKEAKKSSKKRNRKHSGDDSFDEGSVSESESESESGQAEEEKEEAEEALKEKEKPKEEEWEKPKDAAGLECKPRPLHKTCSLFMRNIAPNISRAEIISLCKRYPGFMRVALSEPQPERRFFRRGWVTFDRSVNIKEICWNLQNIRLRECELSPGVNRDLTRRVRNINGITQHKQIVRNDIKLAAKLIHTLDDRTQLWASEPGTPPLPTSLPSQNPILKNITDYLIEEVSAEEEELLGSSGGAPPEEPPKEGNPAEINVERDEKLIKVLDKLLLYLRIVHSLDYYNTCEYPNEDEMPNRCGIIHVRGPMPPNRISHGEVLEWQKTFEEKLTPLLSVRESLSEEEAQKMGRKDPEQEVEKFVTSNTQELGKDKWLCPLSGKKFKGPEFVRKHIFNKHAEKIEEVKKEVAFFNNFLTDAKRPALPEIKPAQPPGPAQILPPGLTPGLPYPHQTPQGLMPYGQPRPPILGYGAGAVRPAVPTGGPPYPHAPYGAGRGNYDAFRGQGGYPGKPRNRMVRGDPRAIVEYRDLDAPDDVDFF
# Sequence of UniProt Q9BVQ7 (Q9BVQ7 whole entry, looked up): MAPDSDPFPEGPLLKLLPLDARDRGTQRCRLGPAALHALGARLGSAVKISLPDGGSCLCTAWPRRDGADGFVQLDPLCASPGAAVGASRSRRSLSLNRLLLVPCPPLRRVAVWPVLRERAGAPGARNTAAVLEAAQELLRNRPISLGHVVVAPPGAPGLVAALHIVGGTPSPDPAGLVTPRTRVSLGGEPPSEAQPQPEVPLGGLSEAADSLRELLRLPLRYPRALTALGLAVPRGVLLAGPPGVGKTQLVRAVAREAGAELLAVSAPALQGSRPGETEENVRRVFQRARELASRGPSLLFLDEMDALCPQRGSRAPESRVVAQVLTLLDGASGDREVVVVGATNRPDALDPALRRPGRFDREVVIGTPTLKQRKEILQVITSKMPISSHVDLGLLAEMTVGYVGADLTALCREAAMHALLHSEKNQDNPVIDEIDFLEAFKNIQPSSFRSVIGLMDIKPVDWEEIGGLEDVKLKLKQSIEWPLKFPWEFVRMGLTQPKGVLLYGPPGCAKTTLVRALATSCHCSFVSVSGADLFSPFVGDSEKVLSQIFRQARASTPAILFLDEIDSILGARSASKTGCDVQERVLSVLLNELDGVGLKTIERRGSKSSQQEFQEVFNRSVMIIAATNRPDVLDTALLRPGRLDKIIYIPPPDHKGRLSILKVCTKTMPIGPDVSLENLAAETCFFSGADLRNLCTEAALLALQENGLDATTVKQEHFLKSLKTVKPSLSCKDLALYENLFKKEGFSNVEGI
# Sequence of UniProt P50225 (P50225 whole entry, looked up): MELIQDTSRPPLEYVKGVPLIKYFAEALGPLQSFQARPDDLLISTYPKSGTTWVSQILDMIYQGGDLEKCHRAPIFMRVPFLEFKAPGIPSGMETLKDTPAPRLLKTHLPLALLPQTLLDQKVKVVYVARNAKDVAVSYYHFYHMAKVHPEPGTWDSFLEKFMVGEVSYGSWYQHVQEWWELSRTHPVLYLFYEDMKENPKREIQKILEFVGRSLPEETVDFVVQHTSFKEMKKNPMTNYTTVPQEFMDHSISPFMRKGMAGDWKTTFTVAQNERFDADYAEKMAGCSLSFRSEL
Target,log2 fold change (nilotinib),log2 fold change [1],log2 fold change (dasatinib),log2 fold change [2],log2 fold change [3],log2 fold change (quisinostat),log2 fold change (tipifarnib),log2 fold change [4],log2 fold change [5],log2 fold change [6],log2 fold change [7],log2 fold change (vorinostat),log2 fold change (silmitasertib),log2 fold change [8],log2 fold change (entospletinib)
SLC27A4 (UniProt Q6P1M0),-0.061,0.002,0.026,-0.036,0.048,-0.123,0.096,0.036,-0.023,0.036,-0.127,-0.257 (active),0.016,-0.002,0.07
SHC1 isoform 6 (UniProt P29353),0.034,0.011,0.046,-0.02,-0.005,0.022,0.006,-0.036,-0.029,-0.001,0.029,0.025,-0.017,-0.055,-0.058
SNRPD3 (UniProt P62318),0.028,-0.006,0.016,-0.034,0.009,-0.002,-0.002,0.029,0.004,0.001,-0.011,0.12,-0.023,0.008,-0.027
SSB (UniProt E7ERC4),-0.059,0.165,0.007,0.198,-0.078,-0.198,0.171,0.152,-0.108,-0.128,-0.063,0.012,0.105,-0.11,-0.092
SOAT1 (UniProt P35610),0.313 (active),-0.019,0.071,-0.065,-0.022,-0.12,0.072,-0.042,0.045,-0.013,0.014,0.005,0,-0.037,0.015
SMG7 (UniProt Q92540),0.001,-0.034,0.003,-0.058,0.03,0.062,-0.072,0.054,-0.067,0.04,0.158,-0.053,0.027,-0.035,0.054
SLC38A1 (UniProt Q9H2H9),-0.001,0.007,0.001,-0.002,-0.041,-0.123,-0.032,-0.015,0.001,-0.024,-0.015,0.099,0,0.008,-0.015
SH3GL3 isoform 3 (UniProt Q99963),-0.075,-0.113,-0.067,0.096,-0.007,-0.033,0.029,0.075,0.024,-0.011,0.108,-0.091,0.028,0.01,0.01
SRRT (UniProt Q9BXP5),-0.013,-0.028,-0.087,-0.005,0.026,-0.058,0.013,0.058,0.016,-0.023,-0.036,-0.373 (active),0.044,-0.008,0.032
SMC1B isoform 3 (UniProt Q8NDV3),0.022,-0.041,-0.004,0.023,0.016,0.004,0.008,-0.014,-0.005,-0.055,-0.063,0.068,-0.011,0.026,0.004
STARD3 isoform 3 (UniProt Q14849),-0.06,-0.008,0.272 (active),0.063,0.02,0.027,-0.047,-0.039,0.015,0.026,0.022,0.065,0.047,0.03,-0.025
SKA2 (UniProt Q8WVK7),-0.062,0.015,0.005,0.005,0.026,0.122,-0.052,-0.022,0.004,-0.023,0.086,-0.364 (active),-0.035,0.067,-0.028
TARDBP (UniProt Q13148),-0.146,-0.079,-0.005,-0.051,0.007,-0.087,-0.554 (active),0.136,0.021,0.027,0.044,-0.44 (active),0.086,-0.268,-0.027
TAPT1 (UniProt Q6NXT6),0.009,0.012,0.013,0.03,-0.118,-0.053,0.017,-0.032,0.011,-0.001,0.023,0.09,0.007,0.023,0.001
SPATA5L1 (UniProt Q9BVQ7),-0.012,-0.003,-0.115,0.016,0.093,-0.059,0.028,0.047,0.039,-0.092,0.029,-0.408 (active),0.138,0.035,-0.021
STUB1 (UniProt Q9UNE7),0.031,-0.027,-0.037,0.027,0.004,-0.06,-0.011,0.053,0.015,0.004,-0.012,-0.33 (active),0.015,0.006,0.019
SRP54 (UniProt P61011),0.039,0.006,-0.021,0,0.034,0.048,-0.047,-0.001,-0.013,-0.015,0.003,-0.241 (active),0.008,0.021,-0.004
SSB (UniProt P05455),-0.013,-0.014,-0.008,0.006,-0.018,0.099,0.022,0.001,-0.013,0.012,0.027,0.081,0.01,0.032,0.005
SPNS1 (UniProt Q9H2V7),0.04,-0.025,0,-0.017,0.028,-0.039,0.069,-0.032,0.013,-0.005,0.086,-0.022,0.033,-0.025,-0.045
SULT1A1 (UniProt P50225),0.029,-0.074,0.009,-0.028,-0.007,-0.006,-0.043,0.047,0.007,-0.021,0.077,-0.273 (active),0.036,-0.021,0.071
STK38 (UniProt Q15208),-0.009,0.858 (active),-0.003,0.078,0.064,-0.14,-0.029,0.563 (active),0.054,0.036,0.021,-0.424 (active),0.16,-0.029,0
